Assay outcomes from PubChem BioAssay.
CASP6 VEID inh = inhibitors of human caspase-6; P55212; purified caspase-6, Z-VEID-R110 cleavage fluorescence; inhibition, % at 12.5 µM; 350,000 tested, 0.53% active; AID 686996;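 active = mean inhibition across replicates at least about 35%, with every replicate also reaching that limit, limit read from the data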;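 also: 0% = median of neutral control wells and 100% = no fluorescence left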
Target sequence (P55212 24-179 limits assumed): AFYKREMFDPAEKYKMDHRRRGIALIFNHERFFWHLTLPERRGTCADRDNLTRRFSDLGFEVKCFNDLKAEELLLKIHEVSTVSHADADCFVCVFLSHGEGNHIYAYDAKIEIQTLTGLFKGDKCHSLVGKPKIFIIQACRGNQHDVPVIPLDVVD
Target sequence (P55212 194-293 limits assumed): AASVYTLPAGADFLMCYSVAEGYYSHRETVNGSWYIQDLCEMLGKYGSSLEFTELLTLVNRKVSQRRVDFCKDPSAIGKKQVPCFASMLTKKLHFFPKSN
ERAP1 inh = blocks human ERAP1 aminopeptidase activity; Q9NZ08; recombinant ERAP1, Leu-AMC fluorescence, 60 min; inhibition, % at 10.7 µM; 340,000 tested, 0.15% active;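 active = mean replicate inhibition of at least 30%, or all replicates individually reaching that 30% level; inactive = mean below 30% and not every replicate reaching it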;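 also: 0% = neutral control wells and 100% = L-leucinethiol positive control wells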
SIRT5 block = inhibitors of human sirtuin-5 desuccinylase. Q9NXA8. 330,000 tested, 1.1% active. inhibition, % at 15 µM. Purified SirT5, succinyl-peptide AMC, trypsin-coupled fluorescence; in the data active = inhibition above about 15%
FGF22 binding = FGF22 (human) thermal shift binding; recombinant FGF22 thermal shift, SYPRO orange fluorescence; percent of sucrose octasulfate shift, DMSO zero; activity (Tm shift, normalised), % at 9.99 µM; 340,000 tested, 1.5% active;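 active = mean Tm shift, scaled 0 neutral to 100 positive control, at about 1.3% or above, every replicate too, limit read from the data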
Target sequence (Q9HCT0 whole entry, looked up): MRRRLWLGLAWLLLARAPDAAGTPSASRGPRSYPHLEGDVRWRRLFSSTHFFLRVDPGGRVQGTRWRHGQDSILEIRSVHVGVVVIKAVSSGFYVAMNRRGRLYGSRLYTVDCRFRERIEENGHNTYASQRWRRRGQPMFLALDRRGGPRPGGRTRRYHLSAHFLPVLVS
An asterisk follows results filed as active; . = no result shown; ! = a repeat was not active. Rows were chosen to be rich in hits. Some 3.1% of all compounds tested hit in one or more screens of this group.

SMILES	CASP6 VEID inh	ERAP1 inh	SIRT5 block	FGF22 binding
Cc1noc(C)c1S(=O)(=O)N(C)C[C@@H]1Oc2ccc(NC(=O)Cn3cnnn3)cc2C(=O)N([C@@H](C)CO)C[C@@H]1C	-1	0	23*	0
O=C(NCCN1CCCC(O)C1)c1cc(COc2ccc(F)cc2Cl)on1 (stereo not given)	.	8	24*	0
Cc1noc(C)c1S(=O)(=O)Nc1ccc2c(c1)C(=O)N([C@H](C)CO)C[C@H](C)[C@@H](CN(C)Cc1ccc(Cl)c(Cl)c1)OCCCC[C@H](C)O2	0	0	15*	.
O=C(C1CCC1)N1C[C@H]2[C@@H](c3ccccc31)[C@H](CO)N2C(=O)c1ccccc1	0	0	0	0
CCC(=O)N[C@H]1C=C[C@@H](CC(=O)NCc2ccccc2OC)O[C@@H]1CO	-2	-3	2	0
O=C(COc1cc(Cl)c(Cl)cc1Cl)N1CCN(c2ccccn2)CC1	9	-11	-8	0
CC(=O)N1CCOc2ccc(S(=O)(=O)NCc3ccc(F)cc3)cc21	40*	0	1	0
Cc1nc2ccc(NC(=O)c3ccc(=O)[nH]c3)cc2s1	-3	37*	-4	0
CC(C)c1ccc(S(=O)(=O)N2CCN(CC(=O)Nc3ccc(Cl)cc3F)CC2)cc1	-3	-3	-1	0
CCc1cc2c(nc1CC)CCCN2S(=O)(=O)c1c(C)noc1C	-3	1	.	43*
CCCn1c(CCC(=O)O)ccc1-c1ccccc1	2	-7	-4	0
CCN(c1ccccc1)S(=O)(=O)c1nnc(NC(=O)C(C)(C)C)s1	-1	3	30*	0
C[C@H]1CN([C@@H](C)CO)C(=O)c2cc(C#Cc3cccc(F)c3)cnc2O[C@H]1CN(C)CC1CCCC1	2	-1	-4	0
O=C(N/N=C/c1ccccn1)c1cc(-c2ccc(Br)s2)[nH]n1	0	-1	18*	0
CCOc1cc(NC(=S)NCC2CCCO2)c(OCC)cc1NC(=O)c1ccc(F)cc1 (stereo not given)	-2	-2	-2	0
Cc1ccc(C2NC(=O)c3ccccc3N2)c(C)c1 (stereo not given)	14	-10	.	0
Cc1ccc(-c2ccc(CN3C(CC(C)C)C(=O)N(Cc4cn(Cc5ccco5)nn4)CCS3(=O)=O)cc2)cc1 (stereo not given)	1	-1	-3	1
CC=Cc1ccc2n(c1=O)C[C@@H]1[C@@H](CO)[C@H](C(=O)NCCC)N(C(=O)c3cccnc3)[C@H]21 (mixture of isomers)	1	-1	2	.
Cc1cc(=O)oc2c(C)c(OC(C)C(=O)NCCCN3CCCC3=O)ccc12 (stereo not given)	0	-1	26*	0
C[C@@H]1CN([C@H](C)CO)C(=O)c2cc(Br)cnc2O[C@@H]1CN(C)Cc1ccccc1	3	-1	2	0
CO[C@@H]1CN(C)C(=O)c2ccc(NC(=O)C3CCCC3)cc2OC[C@@H](C)N(CCC(F)(F)F)C[C@H]1C	1	2	8	0
COCC(=O)Nc1ccc2c(c1)OC[C@@H](C)N(C(=O)Cc1cccnc1)C[C@H](C)[C@H](OC)CN(C)C2=O	3	3	0	0
CSc1ccc(CN2CCN(Cc3ccccc3)C(CCO)C2)cc1 (stereo not given)	-1	-2	-4	43*
C[C@H](CO)N1C[C@H](C)[C@@H](CN(C)Cc2ccccc2)Oc2c(NC(=O)c3ccc(-c4nccs4)cc3)cccc2C1=O	.	-5	5	0
C[C@H]1CCCCO[C@H](CN(C)S(=O)(=O)c2cn(C)cn2)[C@@H](C)CN([C@@H](C)CO)C(=O)c2cc(NC(=O)Nc3ccc(F)cc3)ccc2O1	-1	3	8	.
SMILES	CASP6 VEID inh	ERAP1 inh	SIRT5 block	FGF22 binding
CCOC(=O)CSc1ccc2ccccc2n1	11	3	-2	43*
CN(C)CCCOc1ccc(-c2cccc3nncn23)cn1	-2	-1	.	43*
COc1ccc(NC(=O)Nc2ccc3c(c2)C(=O)N([C@@H](C)CO)C[C@H](C)[C@H](CN(C)C(=O)Nc2ccc(F)cc2)OCCCC[C@H](C)O3)cc1	0	-3	10	0
CCOc1ccc(Nc2ccc(N)c(S(=O)(=O)O)c2)cc1	92*	10	.	0
C[C@H]1CN([C@@H](C)CO)C(=O)c2cc(-c3ccncc3)cnc2O[C@H]1CN(C)C(=O)c1ccncc1	1	2	16*	0
COC(=O)C[C@@H]1C[C@H]2c3cc(NC(=O)Cc4ccncc4)ccc3O[C@H]2[C@H](CO)O1	1	1	15*	0
C[C@@]12C(=O)N(c3ccc(Br)cc3)C(=O)N1[C@@H]1c3ccccc3OC[C@@H]1[C@H]2c1ccccc1	-1	-2	-2	1.5*
O=C(O)CSc1cc(NS(=O)(=O)c2ccc(Cl)cc2)c2ccccc2c1O	96*	8	3	0
CCc1c(C)nc2ccc(Br)cc2c1SCCC#N	18	1	112*	0
COc1ccc(N2C(=O)CC(Sc3n[nH]c(-c4cccc(C)c4)n3)C2=O)cc1 (stereo not given)	0	2	-4	0
COc1ccc(NC(=O)COC(=O)c2cccc(S(=O)(=O)N(C)C)c2)cc1	-2	2	3	43*
O=[N+]([O-])c1cccc(/C=C/c2ccccn2)c1	-2	-2	24*	0
Cc1cc(C)n(-c2ccc(C(=O)NCCCN3CCOCC3)cc2)n1	-4	-5	-1	44*
COC(=O)/C(=C\c1cc(OC)c(OC)c(OC)c1)c1nc2ccccc2[nH]1	-6	-3	-3	43*
O=C(C[C@@H]1CC[C@@H]2[C@H](COC[C@H](O)CN2Cc2nccs2)O1)NCc1ccc(-c2ccccc2)cc1	-1	-1	0	0
CC(C)C#Cc1ccc([C@@H]2[C@@H](CO)N3C(=O)CN(S(=O)(=O)c4ccccc4)C[C@H]23)cc1	4	0	5	0
CC(C)CC#Cc1ccc2c(c1)O[C@@H](CN(C)S(=O)(=O)c1cccc(F)c1)[C@@H](C)CN([C@@H](C)CO)S2(=O)=O	-1	-2	20*	0
COc1ccccc1CCC(=O)Nc1ccc(C)cc1Cl	0	4	1	43*
